Source: PubChem BioAssay (NCATS)
Inconclusive results are not listed. Entries that show only a call come without a potency. Activity calls are given as the source filed them. Calls come from the whole dose curve; as a rule, active = well fitted inhibition curve with a large enough effect; inconclusive = small, poorly fitted or top-dose-only effect; inactive = flat fitted curve, though single readings scatter. Where a SMILES comes first, the peptide text is derived from it. [ ]: non-standard residue; d: D form. pGlu = O=C1CC[C@@H](C(=O)O)N1
Potency is the fitted concentration of half-maximal effect.

What follows are compounds tested on Zika virus NS2B-NS3 protease (assay: Primary screen GU AMC qHTS for Zika virus inhibitors (AID 1347154; note: nearly all actives have a fitted effect of over 70% in size)). Conditions: Zika NS2B-NS3 unlinked protease, AMC fluorogenic substrate; series mostly up to 54.1 µM.
Method in brief: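 Fluorogenic AMC-substrate cleavage by noncovalent NS2B-NS3 protease complex (25 nM, pH 8.0 Tris buffer with Tween 20) followed for 15 minutes at room temperature (~20% conversion). Percent inhibition from ex340/em450 signal change, fitted by 4-parameter Hill equation.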
For `O=C1NCCN1CCN1CCC(c2cn(-c3ccc(F)cc3)c3ccc(Cl)cc23)CC1`, the Potency was “inactive”. In the case of `CN1CCC(=C2c3ccccc3CCc3cccnc32)CC1`, the Potency is reported as “inactive”. With `O=C(O)CCCC[P+](c1ccccc1)(c1ccccc1)c1ccccc1` the Potency was “inactive”. For `COc1cc(C=O)ccc1O`, the Potency was “inactive”. `CCCCCOc1ccc(C2SC(=O)NC2=O)cc1OCC` (stereo not drawn) was tested, and the Potency was “inactive”. For `CC(C)C(=O)Nc1cccc(C(F)(F)F)c1`, the Potency was “inactive”. With `CN1CCCN(C(c2ccccc2)c2ccc(Cl)cc2)CC1` (stereo not drawn) the Potency was “inactive”. With `NS(=O)(=O)c1cc(C(=O)NN2C[C@H]3[C@H]4CCC(C4)[C@H]3C2)ccc1Cl` the Potency was “inactive”. In the case of `CC(=O)O[C@@H]1CC2C3CCc4cc(OC(=O)c5ccccc5)ccc4C3CCC2(C)[C@H]1OC(C)=O` (stereo partly drawn), the Potency is reported as “inactive”. With `Cn1c(=O)c2c(ncn2CC(=O)O)n(C)c1=O` the Potency was “inactive”. With `CCOC(=O)[C@H](CCc1ccccc1)N[C@@H](C)C(=O)N(CC(=O)O)C1Cc2ccccc2C1` the Potency was “inactive”. In the case of `CCCC(=O)Nc1ccc(O)c(C(C)=O)c1`, the Potency is reported as “inactive”. With `CCCCCC1Nc2cc(C(F)(F)F)c(S(N)(=O)=O)cc2S(=O)(=O)N1` (stereo not drawn) the Potency was “inactive”. With `CC(C)(C)CC(=O)OCC(=O)[C@@]1(O)CC[C@H]2[C@@H]3CCC4=CC(=O)C=C[C@]4(C)[C@H]3[C@@H](O)C[C@@]21C` the Potency was “inactive”. `CC(=O)Nc1c(I)c(NC(C)=O)c(I)c(C(=O)O)c1I` was tested, and the Potency was “inactive”. For `O=C(Oc1ccccc1)c1ccccc1O`, the Potency was “inactive”. In the case of `Nc1nc2ccccc2n1Cc1ccc(F)cc1`, the Potency is reported as “inactive”. With `NC(=O)NS(=O)(=O)c1ccc(Cl)cc1` the Potency was “inactive”. `CC(C)C(=O)Nc1cccc(C2CN3CCSC3=N2)c1` (stereo not drawn) was tested, and the Potency was “inactive”. With `CCCc1c2oc(C(=O)O)cc(=O)c2cc2c(=O)cc(C(=O)O)n(CC)c12` the Potency was “inactive”. In the case of `CC1(C)O[C@@H]2C[C@H]3[C@@H]4C[C@H](F)C5=CC(=O)C=C[C@]5(C)[C@@]4(F)[C@@H](O)C[C@]3(C)[C@]2(C(=O)CO)O1`, the Potency is reported as “inactive”. `C[C@H]1C[C@H](O)c2ccsc2S1(=O)=O` was tested, and the Potency was “inactive”. For `CCCCCCCCCCCCCCCC[n+]1ccccc1`, the Potency was “inactive”. For `O=C1Nc2cc(Cl)ccc2Oc2ccccc21`, the Potency was “inactive”. In the case of `NCC(=O)O`, the Potency is reported as “inactive”. `CC1(C)O[C@@H]2C[C@H]3[C@@H]4CCC5=CC(=O)C=C[C@]5(C)[C@@]4(F)[C@@H](O)C[C@]3(C)[C@]2(C(=O)CO)O1` was tested, and the Potency was “inactive”. `O=C(CCCl)NCCc1ccccc1` was tested, and the Potency was “inactive”. With `CC(C)(C)c1cc(C=O)cc(C(C)(C)C)c1O` the Potency was “inactive”. With `COC(=O)CCCCC(CCSS/C(CCO)=C(\C)N(C=O)Cc1cnc(C)nc1N)SC(C)=O` (stereo not drawn) the Potency was “inactive”. `CCCCCCn1c(=O)c2c(ncn2C)n(C)c1=O` was tested, and the Potency was “inactive”. With `CCCC(=O)O[C@]1(C(=O)COC(=O)CC)CC[C@H]2[C@@H]3CCC4=CC(=O)CC[C@]4(C)[C@H]3[C@@H](O)C[C@@]21C` the Potency was “inactive”. In the case of `CCNC(=O)[C@@H]1CCCN1C(=O)[C@H](CCCN=C(N)N)NC(=O)[C@H](CC(C)C)NC(=O)CNC(=O)[C@H](Cc1ccc(O)cc1)NC(=O)[C@H](CO)NC(=O)[C@H](Cc1c[nH]c2ccccc12)NC(=O)[C@H](Cc1cnc[nH]1)NC(=O)[C@@H]1CCC(=O)N1` ([pGlu]HWSYGLRP-NHEt), the Potency is reported as “inactive”. In the case of `CC(C)C[C@@H]1[C@H](c2ccccc2)OC(=O)N1CCCN1CCCCCC1`, the Potency is reported as “inactive”. In the case of `CCN(CC)CCN`, the Potency is reported as “inactive”. With `COc1c(N2C[C@@H]3CCCN[C@@H]3C2)c(F)cc2c(=O)c(C(=O)O)cn(C3CC3)c12` the Potency was 14.4 µM (active). `OCc1c[nH]c2ccccc12` was tested, and the Potency was “inactive”. `O=C(O)Cn1cnnn1` was tested, and the Potency was “inactive”. For `O=C(CS(=O)Cc1ccco1)NC/C=C\COc1cc(CN2CCCCC2)ccn1` (stereo not drawn), the Potency was “inactive”.
